Results filed as inconclusive are left out. The source made the active and inactive calls. How the source made its calls, unless noted: active means hit-call score of the fitted dose curve at least 0.9, where 1 is the maximum; inactive means score below 0.9.
Assays:
[1] = test system: SRY-box transcription factor 17 (SOX17) Protein Expression, Deisenroth Lab, SOX17 (gene 64321); assay: CCTE_Deisenroth_DEVTOX-GLR_legacy_Sox17: (Legacy) CCTE's DevTox GLR-Endo Assay Evaluation of SRY-box transcription factor 17 (SOX17) Protein Expression, Deisenroth Lab (AID 2284341); settings: actives raise or lower the signal
Summary of the method: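 Percent SOX17-positive cells, scored by high-content imaging as mean intensity exceeding pluripotent-control median by 5x BMAD, divided by cell count. Human RUES2-GLR endoderm differentiation, 48 h, two exposures 24 h apart, 1 nM–200 uM; DMSO-referenced bidirectional fitting.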

[2] = test system: SERPINA7 (gene 6906); assay: CCTE_GLTED_hTBG: CCTE's human Thyroxine-binding Globulin (TBG) Inhibition Assay, Great Lakes Toxicology and Ecology Division (GLTED) Lab (AID 2284343; active means hit-call score of the fitted dose curve at least 0.9, where 1 is the maximum;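 further: active chemicals lower fluorescence versus DMSO baseline by displacing probe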)
Summary of the method: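 Cell-free binding assay in which human TBG is incubated with test chemical for 2 hours and displacement of the fluorescent probe ANSA is read at 380 nm excitation/475 nm emission. Activity is fitted against DMSO as the negative control.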

[3] = test system: SRY-box transcription factor 2 (SOX2) Protein Expression, Deisenroth Lab, SOX2 (gene 6657); assay: CCTE_Deisenroth_DEVTOX-GLR_legacy_Sox2: (Legacy) CCTE's DevTox GLR-Endo Assay Evaluation of SRY-box transcription factor 2 (SOX2) Protein Expression, Deisenroth Lab (AID 2284346)
Summary of the method: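 RUES2-GLR human pluripotent cells seeded 24 h, then differentiated 48 h in defined media with two chemical doses 24 h apart (10-point, 1 nM–200 uM). Fixed, nuclear-stained, imaged; % Sox2+ cells (>5x BMAD over endoderm control median), DMSO-subtracted, fitted upward.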

[4] = test system: SRY-box transcription factor 17 (SOX17) Protein Expression, Deisenroth Lab, SOX17 (gene 64321); assay: CCTE_Deisenroth_DEVTOX-GLR_Endo_SOX17: CCTE's DevTox GLR-Endo Assay Evaluation of SRY-box transcription factor 17 (SOX17) Protein Expression, Deisenroth Lab (AID 2284413)
Summary of the method: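 Endpoint: % change in SOX17+ fraction (SOX17+ cells / cell count) vs 0.2% DMSO solvent control. RUES2-GLR reporter cells, 48 h endoderm differentiation, two doses at 24 h intervals, high-content fluorescence imaging, 5 fields/well.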

[5] = test system: Brachyury (BRA) Protein Expression, TBXT (gene 6862); assay: CCTE_Deisenroth_DEVTOX-GLR_Endo_BRA: CCTE's DevTox GLR-Endo Assay Evaluation of Brachyury (BRA) Protein Expression, Deisenroth Lab (AID 2284417)
Summary of the method: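 Endpoint is the fraction of BRA reporter-positive cells over total nuclei, corrected by subtracting the 0.2% DMSO value. Chemicals (1 nM - 200 uM, 10 points) were dosed twice during 48 h differentiation of RUES2-GLR cells, read by imaging.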

[6] = CCTE_Deisenroth_DEVTOX-GLR_Endo_CellCount: Viability Assessment in CCTE's DevTox GLR-Endo Assay, Deisenroth Lab (AID 2284420)
Summary of the method: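 Percent change in nuclear-stain cell counts versus 0.2% DMSO, from high-content imaging over 5 fields per well. Over a 48 h endoderm differentiation, RUES2-GLR cells received two doses 24 h apart across a 1 nM–200 uM series, with n=4.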

[7] = CCTE_Padilla_ZF_Score.Craniofacial: CCTE's 144 Hour Post-fertilization zebrafish Assay Score for Craniofacial Malformation, Padilla Lab (AID 2284405)
Summary of the method: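 Wild-type zebrafish embryos (with chorions), one per well in 10% Hanks', were dosed at 6–8 hpf in sealed plates and kept at 26C. They were rinsed at 5 dpf. At 6 dpf two blinded assessors scored craniofacial malformations by brightfield stereomicroscopy.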

[8] = CCTE_Padilla_ZF_Score.Edema: CCTE's 144 Hour Post-fertilization zebrafish Assay Score for Edema Malformation, Padilla Lab (AID 2284406)
Summary of the method: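 Wild-type zebrafish embryos, one per well in Hanks' solution, dosed at 6-8 hpf, sealed and reared at 26C on a 14:10 h cycle; rinsed on 5 dpf. At 6 dpf, blinded assessors scored edema by stereomicroscopy.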

[9] = CCTE_Padilla_ZF_Score.Spine: CCTE's 144 Hour Post-fertilization zebrafish Assay Score for Spine Malformation, Padilla Lab (AID 2284407)
Summary of the method: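 Wild-type zebrafish embryos, one per well in Hanks' solution, dosed at 6–8 hpf in sealed plates at 26C, 14:10 h light:dark; rinsed at 5 dpf. Two blinded assessors scored spinal defects by stereomicroscopy at 6 dpf; fitted versus DMSO.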

[10] = CCTE_Padilla_ZF_Score.Swim_bladder: CCTE's 144 Hour Post-fertilization zebrafish Assay Score for Swim Bladder Malformation, Padilla Lab (AID 2284408)
Summary of the method: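 Wild-type zebrafish embryos, one per well in 10% Hanks', dosed at 6–8 hpf, sealed, reared at 26C and rinsed at 5 dpf. Blinded assessors scored uninflated swim bladder by stereomicroscopy at 6 dpf, relative to DMSO.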

[11] = CCTE_Padilla_ZF_Score.Position: CCTE's 144 Hour Post-fertilization zebrafish Assay Score for Position, Padilla Lab (AID 2284409)
Summary of the method: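 Wild-type zebrafish embryos (with chorions) exposed singly from 6–8 hpf in sealed wells of Hanks' solution at 26C, rinsed at 5 dpf. At 6 dpf, blinded assessors scored abnormal water-column position by brightfield stereomicroscopy, relative to DMSO.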

[12] = CCTE_Padilla_ZF_Score.Living: CCTE's 144 Hour Post-fertilization zebrafish Assay Score for Viability, Padilla Lab (AID 2284410);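 further: larval death at 6 dpf judged by absent heartbeat or coagulation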
Summary of the method: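 Wild-type zebrafish embryos were exposed singly from 6–8 hpf in sealed wells of Hanks' solution at 26C, then rinsed at 5 dpf. At 6 dpf, blinded assessors scored mortality (no heartbeat or coagulation) by stereomicroscopy, fitted against DMSO.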

[13] = CCTE_Padilla_ZF_Score.General: CCTE's 144 Hour Post-fertilization zebrafish Assay Score for General Malformation, Padilla Lab (AID 2284411)
Summary of the method: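 Wild-type zebrafish embryos were plated singly at 6-8 hpf in 10% Hanks' and exposed in sealed wells at 26C until rinsed on 5 dpf. At 6 dpf two blinded assessors scored mortality, hatching and malformations by stereomicroscopy; gain-of-signal versus DMSO.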

[14] = CCTE_Padilla_ZF_Score.Tail: CCTE's 144 Hour Post-fertilization zebrafish Assay Score for Tail Malformation, Padilla Lab (AID 2284414)
Summary of the method: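 Wild-type zebrafish embryos, one per well in 200 uL 10% Hanks', dosed at 6-8 hpf, sealed, and kept at 26 C on a 14:10 h light cycle. Chemical was rinsed out at 5 dpf. Blinded brightfield scoring of tail defects followed at 6 dpf.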

[15] = CCTE_Padilla_ZF_Score.Blood_pooling: CCTE's 144 Hour Post-fertilization zebrafish Assay Score for Blood Pooling, Padilla Lab (AID 2284415)
Summary of the method: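 Wild-type outbred zebrafish embryos, one per well in 10% Hanks', exposed from 6–8 hpf in sealed plates at 26C on 14:10 h light:dark, rinsed at 5 dpf. Blinded stereomicroscope scoring of blood pooling at 6 dpf; gain-of-signal versus DMSO.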

[16] = CCTE_Padilla_ZF_Score.Any: CCTE's 144 Hour Post-fertilization zebrafish Assay Score for Any Mortality or Malformation, Padilla Lab (AID 2284416)
Summary of the method: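 Wild-type zebrafish embryos with chorions, one per well in 10% Hanks' from 6–8 hpf, dosed in sealed plates at 26 C, 14:10 h light:dark; rinsed at 5 dpf; blinded scoring at 6 dpf for death or malformation, versus DMSO.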

[17] = IUF_NPC1_cytotoxicity_72hr: Cytotoxicity Assessment at 72 hours in the Leibniz Research Institute for Environmental Medicine (IUF) Neural Progenitor Cell Proliferation Assay (NPC1) (AID 2284332; active means hit-call score of the fitted dose curve at least 0.9, where 1 is the maximum;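 further: rising LDH signal means more cytotoxicity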)
Summary of the method: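 Single human fetal cortex neural progenitor spheres (GW 16-19, 0.25-0.35 mm) in EGF/FGF proliferation medium were exposed to compound for 72 h at 37C without renewal. Medium LDH release was read as resorufin fluorescence and fitted as gain-of-signal.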

[18] = CCTE_Mundy_HCI_iCellGluta_NOG_NeuronCount: CCTE's Neurite Outgrowth Assay in iCellGluta cells for Neuron Count, Mundy Lab (AID 2284340; active means hit-call score of the fitted dose curve at least 0.9, where 1 is the maximum;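 further: cells fixed about 48 h after compound addition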)
Summary of the method: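 Neuron count read by automated high-content imaging of Hoechst 33342 and betaIII-tubulin/Alexa Fluor-488 labelling in human iPSC glutamatergic neurons. Activity fitted relative to DMSO.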

[19] = CCTE_Mundy_HCI_iCellGluta_NOG_NeuriteCount: CCTE's Neurite Outgrowth Assay in iCellGluta cells for Neurite Count, Mundy Lab (AID 2284342; active means hit-call score of the fitted dose curve at least 0.9, where 1 is the maximum;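 further: chemical exposure about 48 hours starting 2 hours after plating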)

Measured: AC50

O=C(O)c1ccccc1O
inactive: [1] | [3] | [4] | [5] | [6]
active: [2] 50 µM

C=C(F)C(=O)OC(C(F)(F)F)C(F)(F)F
inactive: [7] | [8] | [9] | [10] | [11] | [12] | [13] | [14] | [15] | [16]

O=c1cc(-c2ccc(O)cc2)oc2cc(O)cc(O)c12
active: [2] 38.2 µM

O=C(O)C(F)(F)OC(F)(F)C(F)(F)OC(F)(F)C(F)(F)C(F)(F)C(F)(F)F
inactive: [7] | [8] | [9] | [10] | [11] | [14] | [15] | [16]
active: [12] 81.2 µM | [13] 81.3 µM

CCOC(=O)C=Cc1ccccc1
inactive: [13]

c1ccc2scnc2c1
inactive: [17] | [18] | [19]

O=C(O)C(F)(F)C(F)(F)C(F)(F)C(F)(F)C(F)(F)C(F)(F)C(F)(F)C(F)F
inactive: [7] | [8] | [9] | [10] | [11] | [12] | [13] | [14] | [15]
active: [2] 73.1 µM | [16] 88.5 µM

C=C1CC[C@H]2O[C@]2(C)CC[C@@H]2[C@@H]1CC2(C)C
active: [13] 65.4 µM

OCC(F)(OC(F)(F)C(F)(OC(F)(F)C(F)(F)C(F)(F)F)C(F)(F)F)C(F)(F)F (stereo not drawn)
inactive: [8] | [9] | [10] | [11] | [13] | [14] | [15]
active: [7] 34.8 µM | [12] 35.4 µM | [16] 31.8 µM

Source: PubChem BioAssay (EPA / NIEHS)
